The values that follow come from ChEMBL document CHEMBL4513216, “Probing the Open Global Health Chemical Diversity Library for Multistage-Active Starting Points for Next-Generation Antimalarials” (ACS Infect Dis, 2020).

Hit rate of the full screen: of about 69,000 compounds, about 8,600 (12%) showed an effect of 50% or more. The list comes from a sample in which strong results are over-represented; it also holds similar structures and randomly drawn compounds.

The test system of the assay is Plasmodium berghei. The assay can be described thus: Screen against P. berghei liver stage (PbLuc), transformed with Luciferase, at 10uM. It counts as functional, HepG2. Conditions: tested at 10 uM.
As for `COc1cccc2[nH]c(C(=O)N3CCNCC3C(N)=O)cc12` (centres undefined), the INHIBITION is listed as 12.285%.
Turning to `O=C(NC1CC1)C1CCN(c2cccc(C(F)(F)F)n2)CC1`, the INHIBITION turned out to be 86.8%.
For the compound `CC(C)CC(=O)N1CCC2(CC1)COCCN2Cc1ccc(F)cc1`, the INHIBITION was 56.7%.
Take `Cc1nn(C2CCS(=O)(=O)C2)c(O)c1Cc1ccc(Br)cc1` (centres undefined): the INHIBITION is recorded as 43.4%.
`CC(C)c1nnc2n1CCN(C(=O)Cc1csc(C(C)(C)C)n1)C2`: the INHIBITION was found to be 1.35%.
As to `CN1CCN(C(=O)[C@H]2C[C@H]3[C@H](CCN3Cc3cccs3)O2)CC1`, the INHIBITION was -7.24%.
Then `Cc1n[nH]c(C)c1CCCN(C)Cc1c[nH]nc1-c1ccc(F)cc1`, with 40.2%; and `O=C(c1ccco1)N1C[C@H]2CCCN(Cc3ccoc3)[C@H]2C1`, with 44.3%; and `CN(C(=O)c1ccccn1)c1nc2c(s1)CCc1c-2cnn1C`, with 74.5%.
`O=S(=O)(Cc1c(F)cccc1Cl)Cc1nnnn1C1CC1`: the INHIBITION is given as 25.8%.
Then `CCc1ccc(O)c(C(=O)N2CCN(CC(=O)N(C)C)CC2)c1`, with 47.7%; and `CCCN1CCC(NC(=O)c2csc(C)c2-c2ccccc2)CC1`, with 81.5%; and `Cc1ccc(NC(=O)c2ccc(N3CCCCC3)nn2)c(Cl)c1`, with 11.3%.
Then `CC(C)Cc1noc(CN2CCN(S(C)(=O)=O)CC2)n1`, with 32.78%.
Then `COc1cccc(C(=O)N2CCCCC2c2nccs2)c1OC` (centres undefined), with -7.35%.
As for `CC(C)CCN1CCc2[nH]nc(C(=O)N3CC=CC3)c2C1`, the INHIBITION is 50.3%.
The result for `CCCn1nnnc1CN1Cc2ccccc2CC1c1nnc(C)o1` (centres undefined) reads -25.6%; that for `CCSc1ccc(C(=O)N2CCC3(CCC(=O)N(C)C3)CC2)s1`, 20.3%; that for `c1cnc(N2CC[C@@H](N3CCOCC3)[C@@H]2Cc2ccncc2)nc1`, 60%.
In the case of `O=C1[C@H]2CN(CC3CCOCC3)C[C@H]2CN1c1ccsc1`, the INHIBITION is reported as 5.63%.
In the case of `COc1cc(CNCC(O)c2ccccc2F)cc2c1OCO2` (centres undefined), the INHIBITION was determined as -9.37%.
Take `O=C(NC1CCCC1)c1cc2c(s1)CCN2C(=O)c1ccccc1`: the INHIBITION was determined as 55.9%.
As for `CC(C)NC1CCc2c(ccc(=O)n2CCN(C)C)C1` (centres undefined), the INHIBITION was -33%.
For the compound `CCOCCn1nc(C)cc1C(=O)N(C)Cc1cccc2ncccc12`, the INHIBITION was 36%.
Turning to `O=S(=O)(c1cnccc1N1CCN(CCO)CC1)N1CCCCC1`, the INHIBITION is given as 8.38%.
As for `CC(C)CN1C(=O)C2(CCN(Cc3ccoc3)C2)c2ccccc21` (centres undefined), the INHIBITION is listed as 23.3%.
With `CCOc1ccc(Cl)cc1NC(=O)N1CCC(n2cncn2)CC1`, the INHIBITION stood at 47%.
The result for `COc1ccc(CNC(=O)NCCCNS(C)(=O)=O)cc1OC` reads 33.8%.
The result for `CN(CC(C)(C)C)S(=O)(=O)c1ccc(C(F)(F)F)nc1` reads 33.7%; that for `COc1cccc(NC(=O)Cn2cc(-c3ccccc3)ncc2=O)c1`, 28.2%; that for `Cc1nn(C)c(N2CCOCC2)c1CNC1COc2ccccc2C1` (centres undefined), 5.03%.
Take `c1ccc(CCN2CCN(c3ccc4nncn4n3)CC2)nc1`: the INHIBITION is 20.1%.
Then `Cc1nc(C)n(CC2CN(Cc3noc(C4CC4)n3)CCO2)n1` (centres undefined), with 16.8%.
Consider `Cc1nc(NCC2CC2)nc2c1COCC21CCN(S(=O)(=O)C2CC2)C1` (centres undefined), for which the INHIBITION is 66%.
The result for `CC(C)n1cnc2c1C(C(=O)N1CCCC1)N(CC1CC1)CC2` (centres undefined) reads 13.7%; that for `Cc1ccc(C(=O)N2CCO[C@H]3[C@@H](OCc4ccccn4)CC[C@@H]32)o1`, 3.47%.
The result for `CCN(Cc1ccc(OC)c(F)c1)Cc1nc2c(cnn2C)c(=O)[nH]1` reads 11.6%; that for `Cn1ccnc1CN1CCC2(CC(=O)N(c3ccc4c(c3)OCO4)C2)C1` (centres undefined), 4.27%; that for `COc1ccc(-c2nc(CCNC(=O)NCC3CCOC3)co2)cc1` (centres undefined), 1.04%.
Then `CCS(=O)(=O)NC[C@]12COC[C@H]1CN(Cc1cccc(OC)c1)C2`, with 39.2%; and `COc1cc(CNCCn2ccnc2)cc2c1OCO2`, with 17.4%; and `CC(=O)N1CCCC(c2ccnc(Nc3cnccn3)c2)C1` (centres undefined), with -9%.
Turning to `c1ccc(CCNc2cccc(C3CCCNC3)n2)cc1` (centres undefined), the INHIBITION came out at 34%.
With `CNC(=O)N1CCC2(CC1)CN(C)Cc1cc(F)ccc12`, the INHIBITION is listed as 39.3%.
The result for `O=C(c1cc2ccccc2[nH]1)N1CCCCC1Cn1cccn1` (centres undefined) reads 48.1%; that for `CCCS(=O)(=O)N1CCC2(CC1)CC(N1CCCC1)c1ccccc12` (centres undefined), 71.8%.
As to `Cc1nn(C)c(C)c1C(=O)NN1CCOCC1`, the INHIBITION came out at 62.3%.
Then `CC(=O)N1Cc2ccccc2CC1C(=O)Nc1ccc(C)cn1` (centres undefined), with 32.7%; and `c1ccc2nc(N3CCOC(Cn4cncn4)C3)cnc2c1` (centres undefined), with -44.3%.
On to `OC1(CN2CCCC2)COCCN(c2ncnc3[nH]cnc23)C1` (centres undefined), for which the INHIBITION was 56.1%.
For the compound `CN(Cc1nnc(C2CC2)n1C)C1CCN(CCc2cnn(C)c2)C1` (centres undefined), the INHIBITION came to 7.08%.
Then `c1ccc(CCCN2CC(n3cccn3)C2)cc1`, with -5.81%.
In the case of `CCCN(C(=O)c1cnccn1)c1nc2c(s1)CCc1c-2cnn1C`, the INHIBITION is given as 29.2%.
Then `CNC(=O)[C@H]1C[C@H]2CN(Cc3ccc(OC)cc3)C[C@@H]1O2`, with 8.66%.
Then `CS(=O)(=O)N1C[C@H]2CNC[C@@]2(C(=O)NCCOc2ccccc2)C1`, with 18.6%; and `NC(=O)C1(Cc2ccc(-c3ccccc3)cc2)CCCNC1` (centres undefined), with -0.232%; and `CN(C)C(=O)[C@H]1C[C@H]2CN(CCc3ccccc3)C[C@@H]1O2`, with 66%.
Then `COc1nsc2nc(C3CCCN3c3ncccn3)ccc12` (centres undefined), with 25.49%.
As to `Cc1nn(C)c(C)c1C1CCCN1Cc1nc(C2CC2)no1` (centres undefined), the INHIBITION is listed as 21.2%.
The result for `CC(OCC1CC1)C(=O)Nc1ncn(CC(=O)N2CCCCCC2)n1` (centres undefined) reads 51.7%; that for `CC(C)C(=O)NC1CCCc2nc(N3CCOCC3)ncc21` (centres undefined), 18.3%; that for `CN1CCN(Cc2cn3c(n2)CN(Cc2ccc(F)cc2)CC3)CC1`, -17.7%.
The result for `CCOCCN(C)C(=O)Nc1cccc2c1CCN(CC)C2` reads 3.48%.
Then `COCCOc1cccc(CNC(=O)CN2CCN(C)CC2C)c1` (centres undefined), with 17.883%; and `Cc1cnn(CC(=O)N2CCCN(Cc3cnn(C(C)C)c3)CC2)c1`, with 33.7%.
Consider `COc1ccc(F)c(CN2CCCC(O)(CNCc3ncc[nH]3)C2=O)c1` (centres undefined), for which the INHIBITION came out at 33.2%.
The result for `NC(=O)C1CCN(C(=O)CCn2ccc3ccc(Br)cc32)CC1` reads 10.6%; that for `C[C@@H]1CN(C(=O)c2ccsc2)C[C@]12CCN(c1ccsc1)C2=O`, 35.3%.
On to `O=C1CN(c2cc(-c3ccccc3F)nc3ccnn23)CCCN1`, for which the INHIBITION is listed as 6.11%.
